# Screening results deposited in PubChem BioAssay by National Center for Advancing Translational Sciences (NCATS).
# Shown are actives, neighbours in structure and some others; about 12% of the full set was active somewhere.
# JMJD2A Tudor: blocks the human JMJD2A Tudor domain. O75164. AlphaScreen JMJD2A-Tudor / H3K4me3 peptide binding. Potency, µM (series often up to 114 µM), for the others: top-dose activity change, negative = inhibition, usual class: inhibitors. 390,000 compounds, 4.4% hits; further: potency means the concentration at half of the fitted maximal effect; on the % scale 0 is the no-effect control and ±100 the full control effect; nearly all actives have a fitted effect of over 50% in size
# G9a inh: G9a (human) methyltransferase inhibition; G9a H3K9 monomethylation, AlphaScreen, 2 h; Potency, µM (series often up to 102 µM), for inactives: at the top dose activity, negative = inhibition, actives largely listed as inhibitors; 350,000 compounds, 8.8% hits; further: potency means the concentration at half of the fitted maximal effect; on the % scale 0 is the no-effect control and ±100 the full control effect; nearly all actives have a fitted effect of over 75% in size
#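 Chemiluminescent proximity detection of H3K9 monomethylation, read after 10 min bead incubation in the dark. Reaction: 20 nM G9a, 500 nM biotin-H3K9 peptide, 20 uM SAM cofactor, 2 h, room temperature, following 15 min enzyme-compound preincubation.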
# BAZ2B inh: blocks human BAZ2B; AlphaScreen BAZ2B-H3K14Ac peptide displacement; Potency, µM (doses to about 114 µM), without a hit: at the top dose activity change, negative = inhibition, actives largely listed as inhibitors; 360,000 compounds, 4.4% hits; AID 504333; further: potency means the concentration at half of the fitted maximal effect; on the % scale 0 is the no-effect control and ±100 the full control effect; nearly all actives have a fitted effect of over 60% in size
#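 Multi-concentration screen (max 110 uM) measuring displacement of acetylated histone H3 peptide from BAZ2B by AlphaScreen, using 50 nM protein, 50 nM peptide and 10 ug/mL streptavidin donor plus Ni-chelate acceptor beads.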
# HP1b chromo inh: HP1-beta chromodomain-methylated histone interaction inhibition; P83916; AlphaScreen HP1-beta / biotin-H3K9me3 peptide binding; Potency, µM (top dose mostly 114 µM), inactives show at the highest dose activity change, negative = inhibition, hits mostly inhibitors; 390,000 compounds, 0.56% hits; AID 540317; further: potency means the concentration at half of the fitted maximal effect; nearly all actives have a fitted effect of over 70% in size
# Target sequence (P83916 whole entry, looked up): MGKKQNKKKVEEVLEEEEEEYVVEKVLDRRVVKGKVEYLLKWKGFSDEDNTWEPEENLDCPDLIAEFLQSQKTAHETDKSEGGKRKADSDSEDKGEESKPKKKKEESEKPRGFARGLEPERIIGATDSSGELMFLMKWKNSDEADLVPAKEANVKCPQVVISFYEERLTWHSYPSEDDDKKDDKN
#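 Compound inhibition of the preformed complex between 50 nM HP1-beta and 50 nM biotinylated H3K9me3 peptide was read by AlphaScreen. Buffer was PBS pH 7.4 with 0.01% Tween-20. Incubations ran 30 min at room temperature, with 10 ug/mL donor/acceptor beads.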
# PLK1 PBD inh: PLK1 (human) polo-box domain binding inhibition | P53350 | Plk1 PBD binding of FITC phosphopeptide, fluorescence polarization | Potency, µM, without a hit: max response, negative = inhibition, most hits filed as inhibitors | 360,000 compounds, 2.8% hits | AID 720504; further: potency means the concentration at half of the fitted maximal effect; series mostly up to about 57 µM; on the % scale 0 is the no-effect control and ±100 the full control effect; nearly all actives have a fitted effect of over 65% in size
# PI5P4K alpha inh: blocks human PI5P4K alpha kinase activity; P48426; PI5P4Kalpha enzyme, ADP-Glo luminescence, 60 min; active compounds read low; max response, %; 330,000 compounds, 1.2% hits; AID 652105; active means max response of -50% or lower; inconclusive means between -30% and -50%; inactive means -30% or higher; further: value at the top dose of about 77 µM; on the % scale 0 is the no-effect control and ±100 the full control effect
# Target sequence (P48426 whole entry, looked up): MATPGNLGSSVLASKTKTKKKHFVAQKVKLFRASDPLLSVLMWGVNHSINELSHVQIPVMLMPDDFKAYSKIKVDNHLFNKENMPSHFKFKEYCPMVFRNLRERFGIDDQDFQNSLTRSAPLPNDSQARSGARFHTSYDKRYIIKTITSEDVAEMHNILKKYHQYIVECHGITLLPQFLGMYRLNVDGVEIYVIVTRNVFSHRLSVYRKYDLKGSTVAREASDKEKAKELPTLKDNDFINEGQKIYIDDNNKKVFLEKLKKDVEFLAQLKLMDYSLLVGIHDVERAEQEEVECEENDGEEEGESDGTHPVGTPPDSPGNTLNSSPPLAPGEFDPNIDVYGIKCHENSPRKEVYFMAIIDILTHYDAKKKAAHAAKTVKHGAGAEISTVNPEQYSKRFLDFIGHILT
#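 Luminescence from ADP-Glo served as readout of PI5P4Kalpha activity in a qHTS format. Reaction: enzyme, substrate, compound, ATP at 5 microM final, 60 min at RT.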
# * = called active by the depositor; u = inconclusive; x = no result given; ! = a repeat was not active; [ ] = remark or other dose. Unless noted, the call rests on the fitted dose curve; in most records, active means well fitted curve in the direction sought with a large enough effect; inconclusive means small, poorly fitted or top-dose-only effect, or another doubt; inactive means no such curve, though single readings can be large; an effect the other way counts as inactive or inconclusive.
SMILES,JMJD2A Tudor,G9a inh,BAZ2B inh,HP1b chromo inh,PLK1 PBD inh,PI5P4K alpha inh
CCN1CCN(CCOCCOc2ccccc2-c2ccccc2)CC1,x,7.9µM*,20µM*,x,x,x
C=CCn1c(SCC(=O)c2ccc(O)c(O)c2)nnc1-c1cccc(C)c1,u,u,50µM*,-8%,-4%,-1
O=C(NCc1ccccn1)C(=O)NCC1OCCN1S(=O)(=O)c1ccc([N+](=O)[O-])cc1 (stereo not drawn),-12%,x,-13%,30%,-12%,-8
COc1ccc(-n2c(=S)[nH]c3cc(C(=O)NCCCN4CCCC4=O)ccc3c2=O)c(OC)c1,14µM*,32µM*,-4%,50%,-6%,3
O=C(CCc1ccccn1)N1CCCC(Nc2cccc(F)c2)C1 (stereo not drawn),7.1µM*,10%,-3%,29%,-16%,-1
c1ccc(N2[C@@H]3c4ccccc4C[C@H]2c2ccccc23)cc1,x,x,x,x,4%,2
CC(CN(C)C)C(C)(O)Cc1ccc(Cl)cc1 (stereo not drawn),x,21%[59 µM],x,x,x,x
O=S(=O)(NNc1nccc(C(F)(F)F)n1)c1cccc(Cl)c1Cl,-14%,8.9µM*,-3%,10%,0%,7
COC(=O)C1=C(C)NC(=S)NC1c1ccc(-c2cccc(Cl)c2)o1 (stereo not drawn),3%,10µM*,u,50%,-4%,1
Cc1ccc(C)c(/C=N/Nc2nc3ccccc3c(=O)n2O)c1,-11%,28µM*,1%,-13%,24µM*,u
COCCn1c(=S)[nH]c2cc(C(=O)N3CCc4ccccc43)ccc2c1=O,-31%,u,6%,19%,-13%,x
COc1ccc(CNC(=O)C(C)Sc2ccc(S(=O)(=O)N3CCOCC3)cn2)cc1 (stereo not drawn),3%,32µM*,-3%,40%,-24%,-5
CCOC(=O)c1c(NC(=O)c2ccncc2)sc(C)c1C,-21%,16µM*,-8%,19%,u,6
O=C(NC(=S)Nc1ccc(N2CCOCC2)c(Cl)c1)c1sc2ccccc2c1Cl,-11%,1.3µM*,-35%,5%,-12%,2
Cc1noc(C)c1C(=O)OCC(=O)NCCc1ccc(S(N)(=O)=O)cc1,-1%,x,x,24%,5%,-2
COc1ccccc1-c1nnc(SC(C(=O)c2c[nH]c3ccccc23)c2ccccc2)n1C (stereo not drawn),u,79µM*,-6%,37%,1%,-11
CCc1ccc2c(c1)/C(=N/N(C)C(=S)NC)C(=O)N2,u,-70%[59 µM],10µM*,u,-19%,-1
CN(C)C(CNC(=O)C1CCN(S(=O)(=O)c2ccccc2)CC1)c1ccccc1 (stereo not drawn),-7%[11.4 µM],19%[59 µM],2%,13%,34µM*,5
Cc1ccc(OCCCCN2CCc3ccccc3C2)c(C)c1,-5%,5%[0.501 µM],8%,43%,-9%,4
CC(=O)c1ccc(N2CCN(c3ccnc4cc(Cl)ccc34)CC2)cc1,-13%,4%,u,32%,-4%,11
COC(=O)c1cccc(-n2c(C)cc(/C=C3\SC(=O)NC3=O)c2C)c1,x,x,x,x,-28%,-2
N#Cc1ccc(CSc2nnc3[nH]c(=O)cc(N)n23)cc1,2%,22µM*,-22%,16%,u,u
N#Cc1nc(-c2ccc(OCc3ccc(Cl)cc3)cc2)oc1N1CCCCC1,-6%[57.1 µM],x,x,4%[57 µM],x,x
O=C(CSc1nc(-c2cccs2)nc2cc(=O)[nH]n12)Nc1ccccc1F,u,28%[12.7 µM],u,34%,x,x
Cc1cc(Oc2ccccc2)nc(-c2ccccc2O)n1,119%,128%[59 µM],74%,167%,-8%,32
SMILES,JMJD2A Tudor,G9a inh,BAZ2B inh,HP1b chromo inh,PLK1 PBD inh,PI5P4K alpha inh
COc1ccc(N2CCN(c3ccc(N4C(=O)COCC4=O)cc3[N+](=O)[O-])CC2)cc1,-32%,50µM*,u,-14%,-22%,5
O=C(c1ccc(S(=O)(=O)N2CCCCC2)cc1)N1CCN(c2ccccc2)CC1,-21%,-5%[12.7 µM],-5%,14%,0%,x
CN(c1ccccc1)c1ccc(/C=C(/CCC(=O)O)c2nc3ccccc3s2)cc1[N+](=O)[O-],22µM*,x,x,u,u,u
CCN(CC)CCNC(=O)c1ccc(NC(=O)Cc2cccc3ccccc23)cc1,-21%,u,-9%,10%,-2%,0
O=C(CN1C(=O)NC(c2ccccc2)(c2ccccc2)C1=O)Nc1ccc(N2CCOCC2)cc1,u,x,x,u,2%,4
CN(Cc1ccccc1)C(=O)CCC1CCN(S(C)(=O)=O)CC1,2%,x,-8%,50%,-7%,-9
CCn1c(C(=O)N2CCc3ccccc3C2)cc2oc3ccccc3c21,u,u,50µM*,-23%,-4%,9
COc1cccc(C(=O)NCC(c2ccc3c(c2)OCO3)N2CCN(c3ccc(F)cc3)CC2)c1 (stereo not drawn),u,45µM*,0%,-9%,3%,10
O=C(N/N=C/c1cc(Br)c(O)c(Br)c1)C1CC1,3%,12%,-15%,34%,-4%,u
Cc1ccccc1OCC(=O)OCC(=O)NCc1ccco1,-16%,u,0%,19%,-5%,-5
Cc1ccc2c(CC(=O)Nc3ccc4nc(N5CCOCC5)sc4c3)coc2c1,x,x,x,x,-17%,-20
Cc1cccc([C@@H]2[C@@H]3C(=O)N(Cc4ccccc4)C(=O)[C@@H]3[C@]3(Cc4ccccc4)C(=O)N(c4ccc(C(F)(F)F)cc4)C(=O)N23)c1,-14%,0%[2.33 µM],6%,24%,4%,-4
Cc1cc(-c2sccc2C)nc(-n2cccc2)n1,50%,1%[12.7 µM],32%,89%,-1%,x
COc1ccc(CN2CCc3ccccc3C2)c(OC)c1,2.8µM*,-128%[59 µM],u,u,-1%,3
COc1ccc(OC(F)(F)F)cc1CC1(C)C(=O)Nc2ccc(S(=O)(=O)NC3CCCCC3)cc21 (stereo not drawn),x,x,x,x,-4%,-5
C#CCOCCOCCOCCNc1nc(N2CCN(C(=O)[C@H](CCCCN)n3cc([C@@H](N)C(C)CC)nn3)CC2)nc(N2CCN(C(=O)[C@H](Cc3ccc(O)cc3)n3cc([C@@H](N)CC(C)C)nn3)CC2)n1 (stereo partly drawn),u,u,79µM*,26%,3%,30
COc1ccc(NC2CCCN(C(=O)CCc3cccc(F)c3)C2)cc1 (stereo not drawn),u,50µM*,u,-17%,-1%,0
Cc1cccc(C)c1NC(=O)CNC(=O)c1cccc(S(=O)(=O)NCc2cccs2)c1,4%,-44%[2.33 µM],-7%,23%,2%,0
Cc1cc(/C=C2\SC(=S)NC2=O)cc(C)c1O,-31%,40µM*,u,-6%,20%,-76*
CCNS(=O)(=O)c1ccc(CCC(=O)NCc2ccccn2)cc1,-6%,5%[0.501 µM],0%,48%,-11%,4
